Measured values from PubChem BioAssay.
The source made the active and inactive calls.

Columns and labels:
[1] = small molecules captured by biotinylated probe aFSTL3 – biochemical, small-molecule microarray, fluorescence 635/667, stem cell growth factor project, primary screen (AID 1064); settings: higher = more signal;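 further: measures binding of the biotinylated anti-FSTL3 antibody to printed compounds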
[2] = binders from COS7 lysate, DM2A8 probe, primary screen, torsin A project, cell lysate, small-molecule microarray, fluorescence 635/667 (AID 1065); settings: higher = more signal, COS7 lysate expressing mutant human TOR1A
[3] = small molecules captured by biotinylated probe aFGF2 – biochemical, small-molecule microarray, fluorescence 635/667, stem cell growth factor project, primary screen (AID 1067); settings: higher = more signal;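 further: measures binding of biotinylated aFGF2 protein to printed compounds on slides; z-score merges feature fluorescence and signal-to-noise across triplicate slides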
[4] = small molecules captured by biotinylated probe aFGF10 – biochemical, small-molecule microarray, fluorescence 635/667, stem cell growth factor project, primary screen (AID 1071); settings: higher = more signal;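 further: score merges 667 nm spot intensity and signal to noise from triplicate slides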
[5] = target: Neurogenic locus notch homolog protein 2 (Homo sapiens) (UniProt Q04721); test: small molecules binding Notch2 protein – biochemical, small-molecule microarray, 635 nm fluorescence, stem cell growth factors, primary screen (AID 1073); settings: higher = more signal
Chain of Neurogenic locus notch homolog protein 2 (Homo sapiens) (Q04721 whole entry, looked up, canonical isoform): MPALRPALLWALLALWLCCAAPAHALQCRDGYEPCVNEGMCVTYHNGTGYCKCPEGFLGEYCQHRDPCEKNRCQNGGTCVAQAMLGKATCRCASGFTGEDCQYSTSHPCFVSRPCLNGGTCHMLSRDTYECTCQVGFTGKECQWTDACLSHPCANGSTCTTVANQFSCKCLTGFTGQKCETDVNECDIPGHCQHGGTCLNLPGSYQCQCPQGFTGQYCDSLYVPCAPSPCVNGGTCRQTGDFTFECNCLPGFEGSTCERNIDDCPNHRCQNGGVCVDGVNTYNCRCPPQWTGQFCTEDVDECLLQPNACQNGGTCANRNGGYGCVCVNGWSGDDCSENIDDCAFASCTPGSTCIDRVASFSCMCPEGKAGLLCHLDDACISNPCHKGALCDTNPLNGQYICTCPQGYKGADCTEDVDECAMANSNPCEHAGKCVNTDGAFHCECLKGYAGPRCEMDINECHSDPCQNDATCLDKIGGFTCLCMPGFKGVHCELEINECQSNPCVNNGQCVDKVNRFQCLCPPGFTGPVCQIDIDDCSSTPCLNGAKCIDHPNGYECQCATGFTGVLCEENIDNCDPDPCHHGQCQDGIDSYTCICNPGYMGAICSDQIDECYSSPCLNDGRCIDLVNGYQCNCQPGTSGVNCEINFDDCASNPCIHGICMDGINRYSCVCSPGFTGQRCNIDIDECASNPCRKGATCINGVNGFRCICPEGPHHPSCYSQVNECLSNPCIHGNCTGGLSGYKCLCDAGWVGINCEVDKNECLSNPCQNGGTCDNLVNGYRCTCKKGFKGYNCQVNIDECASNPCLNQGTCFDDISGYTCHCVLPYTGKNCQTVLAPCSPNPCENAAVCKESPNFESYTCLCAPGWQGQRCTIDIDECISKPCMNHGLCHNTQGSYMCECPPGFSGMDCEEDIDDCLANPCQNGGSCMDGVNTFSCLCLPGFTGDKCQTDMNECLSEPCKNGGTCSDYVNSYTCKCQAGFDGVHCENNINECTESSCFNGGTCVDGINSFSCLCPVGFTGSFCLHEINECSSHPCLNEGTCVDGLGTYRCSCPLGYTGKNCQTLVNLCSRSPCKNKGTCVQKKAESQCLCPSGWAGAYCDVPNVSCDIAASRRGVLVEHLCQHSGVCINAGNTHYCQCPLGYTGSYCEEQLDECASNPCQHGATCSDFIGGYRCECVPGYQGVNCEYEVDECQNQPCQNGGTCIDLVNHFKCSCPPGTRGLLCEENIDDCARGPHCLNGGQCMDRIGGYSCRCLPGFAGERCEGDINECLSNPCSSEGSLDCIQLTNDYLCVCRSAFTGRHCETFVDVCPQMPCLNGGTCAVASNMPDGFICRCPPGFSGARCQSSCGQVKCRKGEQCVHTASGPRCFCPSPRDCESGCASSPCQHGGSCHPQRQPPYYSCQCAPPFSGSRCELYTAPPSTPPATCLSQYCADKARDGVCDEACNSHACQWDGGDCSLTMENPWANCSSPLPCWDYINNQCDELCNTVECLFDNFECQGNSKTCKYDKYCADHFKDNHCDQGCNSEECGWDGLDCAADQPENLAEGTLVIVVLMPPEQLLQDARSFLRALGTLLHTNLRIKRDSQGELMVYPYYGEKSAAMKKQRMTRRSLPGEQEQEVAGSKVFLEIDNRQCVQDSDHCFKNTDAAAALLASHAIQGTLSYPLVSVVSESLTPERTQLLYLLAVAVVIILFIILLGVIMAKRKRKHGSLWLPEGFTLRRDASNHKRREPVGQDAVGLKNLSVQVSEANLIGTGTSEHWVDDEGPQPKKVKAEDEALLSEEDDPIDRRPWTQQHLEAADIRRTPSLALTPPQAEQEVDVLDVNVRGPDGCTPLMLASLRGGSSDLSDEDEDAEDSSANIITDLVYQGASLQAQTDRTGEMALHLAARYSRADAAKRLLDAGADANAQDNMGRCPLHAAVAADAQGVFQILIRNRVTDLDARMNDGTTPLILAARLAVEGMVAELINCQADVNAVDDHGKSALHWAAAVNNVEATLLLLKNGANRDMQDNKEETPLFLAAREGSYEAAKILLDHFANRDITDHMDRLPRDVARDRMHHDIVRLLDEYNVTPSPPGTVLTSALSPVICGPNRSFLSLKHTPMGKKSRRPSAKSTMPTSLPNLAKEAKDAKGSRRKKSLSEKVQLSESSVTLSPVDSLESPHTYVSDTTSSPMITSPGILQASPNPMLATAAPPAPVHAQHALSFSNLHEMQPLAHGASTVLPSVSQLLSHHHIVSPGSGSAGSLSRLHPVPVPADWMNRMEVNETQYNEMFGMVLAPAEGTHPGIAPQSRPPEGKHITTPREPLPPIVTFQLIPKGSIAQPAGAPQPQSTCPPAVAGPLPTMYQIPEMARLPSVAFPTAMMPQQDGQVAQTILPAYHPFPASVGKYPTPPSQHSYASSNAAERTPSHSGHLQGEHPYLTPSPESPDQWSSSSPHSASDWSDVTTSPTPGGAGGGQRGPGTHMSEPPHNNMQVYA

[6] = target: Pro-neuregulin-1, membrane-bound isoform (Homo sapiens) (UniProt Q02297); test: small molecules binding neuregulin-1 protein – biochemical, small-molecule microarray, fluorescence 635/667, psychiatric disease protein project, primary screen (AID 1075); settings: NRG1 binding, 635 nm fluorescence, higher = more signal;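 further: score combines 667 nm spot fluorescence with signal to noise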
[7] = tested on: Neuregulin-1 EGF-like domain; test: small molecules binding NRG1 EGF domain – biochemical, small-molecule microarray, 635 nm fluorescence, primary screen (AID 1081); settings: higher = more signal;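 further: binding of the protein to compounds printed on small-molecule microarray slides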
[8] = FRG1 expression reporter modulators in myotubes – cell-based, C2C12 myotubes, firefly/Renilla luciferase, luminescence, FRG1 inhibition for FSHD, primary screen (AID 1084); settings: FRG1 promoter luciferase, higher = more signal, called active from +8 up or from −8 down
[9] = small molecules captured by biotinylated probe aFST – biochemical, small-molecule microarray, fluorescence 635/667, stem cell growth factor project, primary screen (AID 1086); settings: higher = more signal;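 further: score merges 667 nm fluorescence with signal-to-noise of each printed compound spot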
[10] = binders of probe aHhip on microarray, primary screen, stem cell growth factor project, biochemical, small-molecule microarray, fluorescence 635/667 (AID 1087); settings: higher = more signal;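 further: score merges spot fluorescence at 667nm with spot signal to noise ratio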
[11] = tested on: PRMT1 (protein arginine N-methyltransferase 1); test: small molecules binding arginine methyltransferase PRMT1 – biochemical, small-molecule microarray, 635 nm fluorescence, primary screen (AID 1088); settings: higher = more signal;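 further: binding of Prmt1 protein to compounds spotted on small-molecule microarray slides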
[12] = growth effects on S. cerevisiae YJM789 – YJM789 clinical isolate, OD600, 24 h, basal, primary screen (AID 1089); settings: higher = more signal, called active from +8 up or from −8 down;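 further: growth of clinical yeast isolate S. cerevisiae YJM 789 seeded 1000 cells per well; test concentration not given here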
[13] = S. pombe growth modifiers, basal conditions – strain 972, OD600, 24 h, no modulator, primary screen (AID 1090);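 further: basal condition with compound alone and no growth modifier present; test concentration not given here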; settings: S. pombe 972 growth, higher = more signal, called active from +8 up or from −8 down
[14] = budding yeast growth modifiers under rapamycin – strain BY4716, OD600, 96 h, primary screen (AID 1091); further: test concentration not given here; settings: S. cerevisiae BY4716 + rapamycin, higher = more signal, called active from +8 up or from −8 down
[15] = target: Torsin-1A-interacting protein 2 (Homo sapiens) (UniProt Q8NFQ8); test: small molecules binding lysate-expressed LULL1 – cell lysate, human LULL1 lysate, 635/667 nm fluorescence, primary screen (AID 1092); settings: small-molecule microarray, hLULL1 lysate binding, 635 nm fluorescence; higher = more signal;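 further: probe is lysate of COS7 cells overexpressing human LULL1; score merges per-feature 667 nm fluorescence with signal-to-noise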
[16] = optical density change of DRC41 E. coli – strain DRC41, OD650, 24 h, E. coli filamentation project, primary screen (AID 1093);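 further: MC1000 strain lacking acrAB efflux and sulA so SOS filamentation is blocked; test concentration not given here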; settings: E. coli DRC41 growth, higher = more signal, called active from +8 up or from −8 down
[17] = probe aLefty2 binding to arrayed compounds – biochemical, biotinylated probe, 635/667 nm fluorescence, primary screen (AID 1094); settings: small-molecule microarray, higher = more signal;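 further: score merges spot fluorescence near 667 nm with spot signal-to-noise ratio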
[18] = tested on: Noggin (protein binding on small-molecule microarray); test: small molecules binding Noggin protein – biochemical, 635/667 nm fluorescence, primary screen (AID 1095); settings: 635 nm fluorescence, higher = more signal;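 further: score merges 667 nm feature fluorescence with signal to noise over triplicate slides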
[19] = target: Neurogenic locus notch homolog protein 3 (Homo sapiens) (UniProt Q9UM47); test: small molecules binding NOTCH3 protein – biochemical, 635/667 nm fluorescence, primary screen (AID 1096); settings: small-molecule microarray, 635 nm fluorescence, higher = more signal
Chain of Neurogenic locus notch homolog protein 3 (Homo sapiens) (Q9UM47 whole entry, looked up): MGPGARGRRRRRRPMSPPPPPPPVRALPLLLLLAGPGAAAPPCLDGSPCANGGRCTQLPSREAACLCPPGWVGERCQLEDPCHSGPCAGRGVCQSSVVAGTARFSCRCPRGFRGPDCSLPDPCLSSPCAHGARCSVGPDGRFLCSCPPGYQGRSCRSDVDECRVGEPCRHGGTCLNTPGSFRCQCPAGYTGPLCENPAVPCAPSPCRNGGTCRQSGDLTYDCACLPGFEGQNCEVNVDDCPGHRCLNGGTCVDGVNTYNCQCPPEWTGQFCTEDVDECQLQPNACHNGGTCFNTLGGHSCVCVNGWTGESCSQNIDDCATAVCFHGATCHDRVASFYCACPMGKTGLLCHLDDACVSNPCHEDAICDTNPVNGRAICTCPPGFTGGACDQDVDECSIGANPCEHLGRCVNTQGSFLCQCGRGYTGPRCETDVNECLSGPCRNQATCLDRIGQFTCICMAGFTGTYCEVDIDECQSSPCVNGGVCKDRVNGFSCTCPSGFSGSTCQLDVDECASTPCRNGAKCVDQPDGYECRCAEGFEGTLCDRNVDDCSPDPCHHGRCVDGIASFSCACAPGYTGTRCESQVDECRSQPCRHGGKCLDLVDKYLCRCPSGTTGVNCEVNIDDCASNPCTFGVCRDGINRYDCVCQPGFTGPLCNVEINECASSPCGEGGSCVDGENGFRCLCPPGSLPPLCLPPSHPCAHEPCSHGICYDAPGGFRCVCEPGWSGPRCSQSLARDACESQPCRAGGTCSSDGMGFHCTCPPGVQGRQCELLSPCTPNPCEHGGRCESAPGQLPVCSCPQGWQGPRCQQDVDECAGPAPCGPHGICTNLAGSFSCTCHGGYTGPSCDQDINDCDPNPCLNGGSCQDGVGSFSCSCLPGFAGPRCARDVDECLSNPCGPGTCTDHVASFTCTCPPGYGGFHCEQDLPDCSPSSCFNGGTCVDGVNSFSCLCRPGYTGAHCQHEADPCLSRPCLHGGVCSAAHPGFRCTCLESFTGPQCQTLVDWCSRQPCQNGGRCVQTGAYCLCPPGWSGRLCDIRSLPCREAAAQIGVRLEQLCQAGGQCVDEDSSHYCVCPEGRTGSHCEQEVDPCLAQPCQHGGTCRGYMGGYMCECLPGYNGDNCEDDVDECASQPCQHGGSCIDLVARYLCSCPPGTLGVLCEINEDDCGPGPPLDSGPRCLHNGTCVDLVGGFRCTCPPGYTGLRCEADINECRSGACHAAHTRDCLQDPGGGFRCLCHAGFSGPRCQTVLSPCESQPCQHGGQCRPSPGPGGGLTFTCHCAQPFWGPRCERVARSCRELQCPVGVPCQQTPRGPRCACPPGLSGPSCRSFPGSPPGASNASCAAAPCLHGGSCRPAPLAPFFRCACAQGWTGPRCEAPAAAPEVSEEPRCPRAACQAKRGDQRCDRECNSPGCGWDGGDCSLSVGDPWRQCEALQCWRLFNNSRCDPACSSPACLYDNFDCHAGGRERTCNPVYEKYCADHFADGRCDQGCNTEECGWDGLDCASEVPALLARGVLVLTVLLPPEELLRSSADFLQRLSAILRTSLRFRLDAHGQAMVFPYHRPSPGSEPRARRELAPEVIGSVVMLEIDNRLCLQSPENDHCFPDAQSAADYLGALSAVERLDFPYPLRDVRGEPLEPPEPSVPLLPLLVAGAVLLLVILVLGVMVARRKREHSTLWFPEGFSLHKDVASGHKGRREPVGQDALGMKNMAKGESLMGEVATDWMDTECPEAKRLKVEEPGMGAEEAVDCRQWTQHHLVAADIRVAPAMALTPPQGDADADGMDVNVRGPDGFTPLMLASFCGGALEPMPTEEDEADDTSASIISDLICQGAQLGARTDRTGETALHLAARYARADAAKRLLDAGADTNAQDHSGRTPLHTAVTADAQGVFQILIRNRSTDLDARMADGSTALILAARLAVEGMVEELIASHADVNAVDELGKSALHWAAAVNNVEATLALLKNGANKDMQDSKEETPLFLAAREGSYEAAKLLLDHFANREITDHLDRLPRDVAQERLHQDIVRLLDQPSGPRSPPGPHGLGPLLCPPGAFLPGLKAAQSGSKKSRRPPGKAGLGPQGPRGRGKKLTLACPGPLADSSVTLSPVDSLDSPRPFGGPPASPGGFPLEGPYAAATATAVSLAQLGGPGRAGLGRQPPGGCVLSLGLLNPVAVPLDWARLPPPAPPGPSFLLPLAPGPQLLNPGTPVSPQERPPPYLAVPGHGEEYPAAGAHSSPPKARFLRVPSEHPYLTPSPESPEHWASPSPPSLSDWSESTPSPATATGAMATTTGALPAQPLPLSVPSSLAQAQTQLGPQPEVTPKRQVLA

[20] = probe aEGFR binding to arrayed compounds – biochemical, biotinylated probe, 635/667 nm fluorescence, primary screen (AID 1097); settings: small-molecule microarray, higher = more signal;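 further: probe is a biotinylated anti-EGFR antibody binding compounds printed on slides; score combines fluorescence near 667 nm and signal to noise of each spot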

Compound | composite z-score [1] | composite z-score [2] | composite z-score [3] | composite z-score [4] | composite z-score [5] | composite z-score [6] | composite z-score [7] | z-score [8] | composite z-score [9] | composite z-score [10] | composite z-score [11] | z-score [12] | z-score [13] | z-score [14] | composite z-score [15] | z-score [16] | composite z-score [17] | composite z-score [18] | composite z-score [19] | composite z-score [20]
COc1ccc(C#Cc2ccc3c(c2)[C@]2(C(=O)N3)[C@H](C(=O)N3CCc4cc(OC)c(OC)cc4C3)[C@H]3C(=O)O[C@H](c4ccccc4)[C@H](c4ccccc4)N3[C@@H]2c2ccc(OCCO)cc2)cc1 | -0.304 | 0.487 | 0.0019 | 0.817 | 1.32 | 0.213 | 1.2 | 0.239 (inactive) | 0.35 | 0.314 | 1.55 | 3.09 (inactive) | 2.07 (inactive) | 6.17 (inactive) | 2.51 | 1.9 (inactive) | -0.0728 | 1.48 | 1.17 | 0.102
COCCOC(=O)N1C(=O)[C@@]2(c3cc(C#CCCO)ccc31)[C@H](C(=O)NC[C@H](O)c1ccccc1)[C@H]1C(=O)O[C@H](c3ccccc3)[C@H](c3ccccc3)N1[C@@H]2c1ccc(OCCO)cc1 | 0.664 | 0.271 | -0.114 | 0.208 | 1.08 | 1.27 | 1.16 | 0.469 (inactive) | 0.152 | -0.11 | 1.54 | 1.23 (inactive) | 0.619 (inactive) | 4.47 (inactive) | 3.11 | 2.17 (inactive) | 0.0129 | 0.909 | 1.05 | 0.0634
COc1ccccc1CN1C(=O)c2ccccc2[C@](Cc2ccccc2I)(C(=O)NC2CC2)[C@@H]1c1ccc(CO)cc1 | -0.532 | 0.46 | 0.0673 | 0.531 | 1.32 | 0.949 | 1.42 | -2.86 (inactive) | 0.653 | 0.136 | 1.54 | -0.357 (inactive) | 0.642 (inactive) | 2.01 (inactive) | 3.3 | 0.199 (inactive) | -0.117 | 1.1 | 1.06 | -0.0897
CCOC(=O)C[C@H]1[C@H](OC(=O)c2cc3ccccc3oc2=O)[C@@H](NC(=O)c2ccc3ccccc3c2)c2cc(OCCCO)ccc2N1C(=O)c1ccccc1 | -0.444 | -0.183 | 0.0087 | 0.973 | 0.525 | -0.0064 | 1.13 | 0.0705 (inactive) | 0.623 | -0.0994 | 1.13 | -0.087 (inactive) | -1.05 (inactive) | 0.41 (inactive) | 1.6 | 1.06 (inactive) | -0.139 | 0.798 | 0.983 | -0.0829
CC(C)(C)OC(=O)CC[C@@]1(C(N)=O)N=C(c2ccc(OCCCO)cc2)O[C@@H]1c1ccccc1N=[N+]=[N-] | 0.0551 | 1.86 | 0.0354 | 1.23 | 1.46 | 0.798 | 1.36 | 3.06 (inactive) | 0.18 | -0.0645 | 1.16 | 0.745 (inactive) | -0.86 (inactive) | -0.579 (inactive) | 3.41 | 0.77 (inactive) | 0.0539 | 0.465 | 0.976 | -0.019
O=C(NCc1ccccc1)[C@@H]1c2ccccc2C(=O)N(C2CCCCC2)[C@H]1c1ccc(CO)cc1 | -1.15 | 0.149 | -0.0407 | 0.57 | -0.287 | 1.68 | 1.38 | -1.48 (inactive) | -0.309 | -0.283 | 1.47 | -0.406 (inactive) | -0.577 (inactive) | 0.39 (inactive) | 2.53 | -0.175 (inactive) | -0.322 | 1.41 | 1.03 | -0.352
C=CCC(OC(C)=O)[C@@H]1[C@@H](N(Cc2cc3ccccc3o2)C(=O)c2ccc(C)cc2)c2cc(OCCCO)ccc2N1C(=O)c1ccc(-c2ccccc2)cc1 (stereo not given in full) | -0.292 | 0.195 | 0.0337 | 0.18 | 0.127 | -0.158 | -0.491 | -1.35 (inactive) | -0.21 | 0.113 | -0.486 | -6.89 (inactive) | -1.27 (inactive) | -2.17 (inactive) | 0.666 | -0.818 (inactive) | 0 | 0.132 | -0.217 | -0.258
CN1C(=O)C2C=CC(C(O)C(C)(C)C)N(Nc3ccccc3)C2C1=O (stereo not given) | 0.207 | -0.565 | -0.14 | -0.181 | 0.0262 | 1.4 | 0.291 | -0.269 (inactive) | 0.0082 | -0.173 | -0.316 | 0.392 (inactive) | 1 (inactive) | 0.949 (inactive) | 3.16 | -0.971 (inactive) | -0.266 | -0.611 | -0.784 | -0.19
Cc1ccccc1/C=C/C=O | -0.162 | -0.623 | -0.135 | -0.0909 | -1.09 | -0.628 | -0.631 | 0.258 (inactive) | -0.127 | 0.0957 | -1.47 | -1.01 (inactive) | -3.42 (inactive) | -0.402 (inactive) | -0.672 | 0.35 (inactive) | -0.13 | -0.13 | -1.63 | -0.307
